A selection: hits, their analogues and other compounds. The true share with any hit is near 3.1%.
p53ts 32C tox: cytotoxicity in p53ts cells at permissive temperature; H1299-p53A138V at 32C, ATP luminescence viability, 24 h; Potency, µM (highest dose often 46.1 µM), without a hit: at the top dose activity change, negative = cytotoxicity, hits mostly cytotoxic; 0.93% of 130,000 active; AID 924;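 note: 0% = DMSO and -100% = full killing by reference compound; nearly all actives have a fitted effect of over 55% in size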
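Viability by ATPlite luminescence after 24 h compound treatment (up to 46 uM) at the permissive 32C. Cells are H1299 carrying p53 A138V. Scale runs from DMSO basal to 100 uM tamoxifen as full kill; AC50 from Hill fits.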
p53ts 39C tox: cytotoxicity in p53ts cells at nonpermissive temperature; H1299-p53A138V viability at 39C, ATP luminescence, 24 h; Potency, µM (series often up to 46.1 µM), for inactives: at the highest dose activity change, negative = cell killing, most hits filed as cytotoxic; 1.5% of 130,000 active; note: % is set by controls: 0 for no effect and ±100 for the full control effect; nearly all actives have a fitted effect of over 55% in size
Peg3 imprint: genomic imprint erasure induction | mouse ES Peg3-LacZ reporter, beta-gal luminescence, 40 h | Potency, µM (titrated, usually from 60.7 µM), for the others: at the top dose activity change, positive = activation, usual class: activators | 0.02% of 110,000 active | AID 1948
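Imprint erasure is scored as LacZ activity from the silenced maternal Peg3 allele in feeder-free female ES cells cultured 40 h with LIF. Luminescence is normalized to in-plate negative controls and fitted to the Hill equation.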
TSHR ag: activates the human thyroid stimulating hormone receptor | P16473 | HEK293-CNG-TSHR cells (CNG channel as cAMP sensor), membrane potential dye, cAMP | Potency, µM (highest dose often 57.1 µM), without a hit: at the top dose activation, usual class: activators | 0.48% of 73,000 active; active = well fitted activation curve with a large enough effect in the main read-out, with a control signal flat, not every such curve was filed as active; inconclusive = small, poorly fitted or top-dose-only effect, or a change in a side signal; inactive = no such curve, though single readings can be large or run the other way; % of control where 0% means no effect;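 note: the control signal comes from parental cells without the receptor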
Target sequence (P16473 whole entry, looked up): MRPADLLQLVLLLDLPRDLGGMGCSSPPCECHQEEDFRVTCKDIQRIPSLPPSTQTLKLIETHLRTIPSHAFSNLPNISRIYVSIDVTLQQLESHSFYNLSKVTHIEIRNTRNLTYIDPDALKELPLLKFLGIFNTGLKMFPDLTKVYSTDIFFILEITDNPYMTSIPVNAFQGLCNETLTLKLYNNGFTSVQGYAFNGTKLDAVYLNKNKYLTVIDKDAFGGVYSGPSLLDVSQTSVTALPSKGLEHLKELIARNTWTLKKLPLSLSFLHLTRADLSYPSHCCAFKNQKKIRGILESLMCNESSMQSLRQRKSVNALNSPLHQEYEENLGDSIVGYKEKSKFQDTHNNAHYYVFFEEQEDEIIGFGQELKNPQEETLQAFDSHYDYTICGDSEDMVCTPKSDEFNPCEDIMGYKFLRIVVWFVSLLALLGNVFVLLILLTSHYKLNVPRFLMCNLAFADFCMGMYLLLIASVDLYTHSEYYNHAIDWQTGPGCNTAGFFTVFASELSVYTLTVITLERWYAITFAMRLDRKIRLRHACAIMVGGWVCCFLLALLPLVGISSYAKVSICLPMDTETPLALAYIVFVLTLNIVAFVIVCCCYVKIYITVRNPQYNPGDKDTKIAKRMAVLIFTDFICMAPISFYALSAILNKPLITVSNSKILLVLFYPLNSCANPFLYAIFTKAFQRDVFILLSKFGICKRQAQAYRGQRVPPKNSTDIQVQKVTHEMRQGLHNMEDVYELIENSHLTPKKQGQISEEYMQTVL
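HEK 293 cells stably expressing TSHR and a modified CNG channel, with CNG-only parental cells as counterscreen, were preloaded 60 min at room temperature with membrane potential dye containing 100 uM RO 20-1724. Compound exposure was 30 min, and depolarization was read as fluorescence at 590 nm.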
IkB signaling: inhibitors of IkB signaling in ABC-DLBCL cells; AID 445; Potency, µM (series often up to 57.1 µM), for inactives: at the top dose IkBa stabilization activation; ABC-DLBCL IkBa-CBG/CBR dual luciferase ratio, 4 h; response scale: scaled: untreated 0%, proteasome inhibitor 100%; 0.04% of 110,000 active; active = well fitted curve in the direction sought with a large enough effect in the signal ratio, not every such curve was filed as active; inconclusive = small, poorly fitted or top-dose-only effect, or a change in a side signal; the % refers to the signal ratio;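 note: the direction sought is a rising ratio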
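In this assay, an IκBα–CBG68 fusion accumulates when IKK-driven degradation is blocked; native CBR normalizes for cell number. OCI-Ly3 cells were treated 4 h with compound and doxycycline, then green and red light read after Chroma-Glo addition.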
HEK293 cAMP ctrl: counter-screen for TSHR agonists: cAMP increase in parental HEK293. parental HEK293 CNG cAMP sensor, membrane potential fluorescence. Potency, µM (titrated, usually from 57.1 µM), without a hit: top-dose activation, most hits filed as activators. 2.5% of 73,000 active. AID 938; note: % of control where 0% means no effect; nearly all actives have a fitted effect of over 55% in size
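Parental HEK 293 cells stably expressing a cAMP-gated CNG channel were loaded with membrane potential dye containing 100 uM RO 20-1724 for 60 min. Compound added for 30 min; depolarization read as fluorescence intensity at 590 nm.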
Starred values were filed as active, the others as inactive; ? = inconclusive; nt = not tested or not shown; [ ] = remark or other dose. Unless noted, calls come from the whole dose curve; as a rule, active = well fitted curve in the direction sought with a large enough effect; inconclusive = small, poorly fitted or top-dose-only effect, or another doubt; inactive = no such curve, though single readings can be large; an effect the other way counts as inactive or inconclusive. Potency is the fitted concentration of half-maximal effect.

SMILES	p53ts 32C tox	p53ts 39C tox	Peg3 imprint	TSHR ag	IkB signaling	HEK293 cAMP ctrl
C=CCn1c(SCc2ccc(C#N)cc2)nnc1-c1cccc(OC)c1	-6%	1%	-6%	?	0%	3.2µM*
Cc1cccn2c(=O)cc(COc3cccc(NC(=O)COc4ccccc4)c3)nc12	-4%	-15%	28%[10.9 µM]	nt	4%	nt
CCCCCn1c(=N)n(CC(O)COc2cccc(C)c2)c2ccccc21 (stereo not drawn)	?	10µM*	-16%[10.9 µM]	nt	?	nt
Cc1ccc(C(=O)Nc2c(C(=O)NCc3ccc(Cl)cc3)sc3nc(C)cc(C)c23)cc1	?	?	-9%[10.9 µM]	nt	?	nt
COc1ccc(-c2nnc(C3CCN(C(=O)c4ccccc4F)CC3)o2)cc1	-10%	4%	-5%[10.9 µM]	nt	0%	nt
COC(=O)c1ccc(-n2nnnc2SCc2ccccc2OC)cc1	6%	-9%	-18%	?	1%	16µM*
COC(=O)c1cccc(NC2=NS(=O)(=O)c3ccccc32)c1	0%	-3%	-4%[10.9 µM]	nt	-1%	nt
C[N+](C)(C)[C@@H](C1=CCCC1=O)c1ccccc1	2%[9.22 µM]	-2%[9.22 µM]	nt	2%[11.4 µM]	5%[11.4 µM]	-2%[11.4 µM]
Cc1cc(C(=O)OCc2nnc(-c3ccccc3)o2)c(C)n1-c1ccccc1	4%	3%	-19%	?	?	13µM*
CCCn1c(-c2ccc(OC)cc2)nc2ccccc21	-24%	-12%	-15%	?	?	25µM*
Cc1cccc(N2CCN(c3cc(C)nc4nnnn34)CC2C)c1 (stereo not drawn)	16%	17%	-10%	-1%	0%	4%
CC(C)(C)c1ccc(C(=O)/C=C2\NC(=O)CS2)cc1	10µM*	7.9µM*	-57%	3%	-1%	-13%
NS(=O)(=O)c1ccc(N=Nc2nc3[nH]cnc(=S)c3[nH]2)cc1	-29%[9.22 µM]	-22%[9.22 µM]	5%[10.9 µM]	-1%[11.4 µM]	6%[11.4 µM]	-4%[11.4 µM]
O=C(Nc1cccc(-c2nc3ncccc3o2)c1)c1ccc(-c2cccc(Cl)c2Cl)o1	10µM*	13µM*	-13%[10.9 µM]	nt	?	nt
CC(C)c1ccc(NC(=O)c2cnc3sc(N4CCCC4)nn3c2=O)cc1	-10%	-23%	-13%[10.9 µM]	nt	?	nt
COc1cccc(-c2nc(CS(=O)(=O)CC(=O)NCCc3ccc(Cl)cc3)c(C)o2)c1	-3%	-11%	-4%[10.9 µM]	nt	?	nt
O=C(CSc1nnc(COc2ccccc2)n1Cc1ccco1)Nc1ccc2c(c1)OCCO2	13%	18%	?	20µM*	0%	15%
CCCOc1ccc(CN2C(=O)C(=O)c3cccc(C)c32)cc1	43%	16µM*	-26%[10.9 µM]	nt	0%	nt
COc1ccc(CNC(=O)C2CCN(c3nc4ccccc4[nH]3)CC2)cc1OC	31%	24%	12%[10.9 µM]	nt	0%	nt
COC(=O)[C@@]1(Cc2ccccc2)[C@H]2c3cc(C(=O)N4CCCC4)n(Cc4ccc(S(C)(=O)=O)cc4)c3C[C@H]2CN1C(=O)c1ccccc1	14%	-10%	-15%	?	nt	7.9µM*
O=C(O)CCC(O)=C1S(=O)(=O)OCCOS1(=O)=O	-4%[9.22 µM]	4%[9.22 µM]	-8%[10.9 µM]	-1%[11.4 µM]	1%[11.4 µM]	-2%[11.4 µM]
CC(C)OC(=O)CSc1nc2cccnc2n1C1CCCCC1	3%	1%	-14%	?	-1%	16µM*
CCn1c(SCc2ccc(OC)cc2)nnc1-c1ccncc1	4%	11%	-15%	?	?	25µM*
COc1ccc(-c2cn3ccc4ccccc4c3n2)cc1	?	11µM*	nt	nt	nt	nt
COc1cccc(C(c2sc3nc(-c4ccco4)nn3c2O)N2CCC(C)CC2)c1 (stereo not drawn)	0%	25%	7%[10.9 µM]	nt	0%	nt
SMILES	p53ts 32C tox	p53ts 39C tox	Peg3 imprint	TSHR ag	IkB signaling	HEK293 cAMP ctrl
Cc1[nH]n(-c2ccccc2)c(=O)c1/C=N/c1ccccn1	?	?	-38%	3%	3%	7%
COc1ccc(NC(=O)c2c(-c3ccc(C)cc3)nnc3ccccc23)cc1OC	-3%	-2%	-6%[10.9 µM]	nt	1%	nt
O=C(C1CCN(c2ncnc3c2nc2n3CCCCC2)CC1)N1CCN(c2cccc(Cl)c2)CC1	3%	nt	nt	nt	nt	nt
CCN(c1ccccc1)S(=O)(=O)c1nnc(NC(=O)c2ccco2)s1	?	1.3µM*	-35%[10.9 µM]	nt	8%	nt
CCC(C)c1ccc(OCC(=O)Nc2ccc(-c3nc4ncccc4o3)cc2)cc1 (stereo not drawn)	?	10µM*	-18%[10.9 µM]	nt	-1%	nt
COc1ccc(CNC(=O)CSc2nnnn2-c2ccccc2)cc1	-2%	14%	9%	19%	2%	20%
Cc1cc(N2CCN(C)CC2)nc2ccc(NC(=O)c3ccc(C(C)(C)C)cc3)cc12	16µM*	20µM*	-19%[10.9 µM]	nt	?	nt
CC(C)Cn1c(=O)c2ccccc2n2c(CCC(=O)Nc3cccc(Cl)c3)nnc12	?	?	-8%[10.9 µM]	nt	?	nt
CCC(C)S(=O)(=O)c1oc(-c2cccs2)nc1S(=O)(=O)c1ccccc1 (stereo not drawn)	6.3µM*	1µM*	-38%[10.9 µM]	nt	?	nt
O=C(Nc1cccc(Cl)c1N1CCCC1)c1cc2ccccc2o1	-12%	2%	-3%	?	2%	25µM*
Cc1ccc(C(=O)/C=C2\NCCNC2=O)cc1	13µM*	?	nt	nt	nt	nt
O=C(NCc1ccc2c(c1)OCO2)c1nn(-c2ccccc2)c(=O)c2ccccc12	6%	-13%	-10%	?	-1%	25µM*
O=C(Nc1ccccn1)c1cc2ccccc2o1	4.5µM*	5µM*	nt	nt	nt	nt
O=C(c1nn(Cc2ccccc2)c(=O)c2ccccc12)N1CCN(c2ccccn2)CC1	7%	-1%	-15%	?	?	4µM*
Nc1nc2c(nc(Br)n2[C@@H]2O[C@H]3COP(=O)(O)O[C@@H]3[C@H]2O)c(=O)[nH]1	11%	19%	nt	?	8%	?

High-throughput results as filed in PubChem.
